# Assay results taken from PubChem BioAssay AID504882 (Broad Institute, 2011).
# Hit rate of the full screen: of about 1,200 compounds, about 290 (24%) were called active. Another 9% or so got no clear call; they are omitted. The rule behind the calls is not given here. Not all results are given here. Entries with a potency or affinity are not part of this list.
# Experiment: LCL viability reduction – cell-based, plate reader, cherry-picks, set 2, cytotoxicity control, dose response (AID 504882);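 note: 0% = neutral control wells and -100% = positive control wells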
# Conditions: EBV lymphoblastoid cells (LCL) viability; series mostly up to 19.5 µM; activity change, negative = cytotoxicity: at the top concentration
SMILES,"activity change, negative = cytotoxicity",outcome
COc1ccc(C(=O)CN(CCC(=O)O)S(=O)(=O)c2ccc([N+](=O)[O-])cc2)cc1,10.8% (inactive),
O=C(NCCc1ccccc1)c1ccc2nccnc2c1,15.7% (inactive),
CCN(C(=O)CSc1nnc(Nc2cccc(C)c2C)s1)C1CCS(=O)(=O)C1 (stereo not drawn),26.5% (inactive),
CCCC(C)NC(C)C(=O)NC1CCCC1 (stereo not drawn),3.5% (inactive),
COCCNC(=O)C1CCC(CNS(=O)(=O)c2ccccc2)CC1 (stereo not drawn),5.57% (inactive),
Cc1ccc(-c2nnn(CC(=O)N(Cc3ccco3)C(C(=O)NC(C)(C)C)c3ccncc3)n2)o1 (stereo not drawn),20.2% (inactive),
COCCCNC(=O)CN1C(=O)COc2ccc(S(=O)(=O)N3CCOCC3)cc21,16.5% (inactive),
O=C(CN1C(=O)c2ccccc2S1(=O)=O)c1ccccc1F,10.5% (inactive),
CN(Cc1ccccc1)c1nc(N)c([N+](=O)[O-])c(NCc2ccccc2)n1,1.71% (inactive),
CCCCCn1c(N2CCOCC2)nc2c1c(=O)n(CC(N)=O)c(=O)n2C,1.91% (inactive),
NC(=O)N/N=C/c1ccc(N2CCOCC2)s1,15.9% (inactive),
CCCCCC(=O)N1C[C@@H](O)[C@H](n2cc(C3CC3)nn2)C[C@@H]1c1ccc(C)cc1,17.4% (inactive),
CCN1CCN(Cc2ccc(NC(=O)c3ccc(C)c(NC(=O)N4CCNC4=O)c3)cc2C(F)(F)F)CC1,,inactive
CCN1CCN(Cc2ccc(NC(=O)c3ccc(C)c(NC(=O)c4cccc5[nH]ccc45)c3)cc2C(F)(F)F)CC1,10.9% (inactive),
COc1ccc(/C(CC2OC(=O)c3ccccc32)=N\NC(N)=O)cc1 (stereo not drawn),2.74% (inactive),
c1ccc2c(-c3ccncc3)c[nH]c2c1,20.4% (inactive),
C[C@@H]1CN([C@@H](C)CO)C(=O)c2cc(NC(=O)Nc3ccccc3)ccc2O[C@H]1CN(C)C(=O)Nc1cccc2ccccc12,1.23% (inactive),
c1ccc(C2c3[nH]c4ccccc4c3CCN2Cc2cccn2-c2ccccn2)nc1 (stereo not drawn),7.27% (inactive),
COc1ccccc1NC(=O)C(=O)N/N=C(\C)CC(=O)Nc1ccccc1C(F)(F)F,-1.19% (inactive),
COc1ccc(C(=O)N2CC(=O)Nc3ccccc32)cc1S(=O)(=O)N1CCCC1,9.07% (inactive),
COc1ccc(N2C(=O)CC(Sc3nnc(-c4ccccc4)o3)C2=O)cc1 (stereo not drawn),9.47% (inactive),
COc1cc(OC)cc(-c2c(C#Cc3ccsc3)c3cc(-c4cc(OC)c(OC)c(OC)c4)ccc3n2C)c1,18% (inactive),

SMILES,"activity change, negative = cytotoxicity",outcome
Cc1nc(N)nc(SCc2ccc([N+](=O)[O-])cc2)c1N,16.3% (inactive),
COCCCn1cnnc1SCC(=O)Nc1ccc(S(=O)(=O)N2CCCC2)cc1,2.78% (inactive),
O=C(CCN1CCC(c2ccccc2)C1)c1ccc2c(c1)OCCO2 (stereo not drawn),5.06% (inactive),
COCCn1c(C)cc(C(=O)COC(=O)C23CC4CC(CC(O)(C4)C2)C3)c1C,5.11% (inactive),
CC(C)OCCCNC(=O)C1CCC(CNS(=O)(=O)c2ccccc2)CC1 (stereo not drawn),16.1% (inactive),
COC(=O)c1cc2n(n1)CCN(Cc1ccccc1Cl)C2=O,7.47% (inactive),
COc1ccc(OC)c2c1sc(=NC(=O)c1ccco1)n2C,3.7% (inactive),
c1ccc(-n2nnc3c(N4CCOCC4)ncnc32)cc1,-8.14% (inactive),
CCc1cc2c(Sc3nc4ccccc4s3)ncnc2s1,-26.7% (inactive),
Cc1ccc(CNC(=O)C2CCN(S(=O)(=O)c3c(C)noc3/C=C/c3ccco3)CC2)cc1,2.03% (inactive),
COc1cc(Cl)cc(C(c2c(C(=O)O)[nH]c3ccccc23)c2c(C(=O)O)[nH]c3ccccc23)c1O,1.54% (inactive),
Cn1cccc1C(=O)OCC(=O)Nc1ccc2c(c1)OCO2,12.5% (inactive),
Cc1ccc(C(=O)N2CCN(c3ccc(NC(=O)CSc4ccc(Cl)cc4)cc3)CC2)cc1,12.6% (inactive),
O=C(Nc1cccc(Cl)c1)Nc1cccc(C(=O)O)c1,11.1% (inactive),
CC1CCN(c2ccc(-c3ccc(NC(=O)C(F)(F)F)cc3)nn2)CC1,-0.015% (inactive),
CSc1ccccc1NC(=O)CN1CCCCC1C (stereo not drawn),8.46% (inactive),
Cn1cccc1CC(=O)NNC(=S)Nc1ccccc1Cl,21.9% (inactive),
Cc1ccc(NC(=S)NCc2cccs2)cc1,15.5% (inactive),
COc1ccccc1NC(=S)NN=C(C)c1ccccn1,-19.9% [at 6.8 µM] (inactive),
Cc1ccnc(NC(=O)c2cccc(NC(=O)c3ccc(Cl)c(Cl)c3)c2)c1,16.7% (inactive),
S=C(NN=C1C2CC3CC(C2)CC1C3)Nc1ccccc1,21.1% (inactive),
CC(=O)NC(CCS(C)(=O)=O)C(=O)Nc1ccc(Cl)c(Cl)c1 (stereo not drawn),9.78% (inactive),

SMILES,"activity change, negative = cytotoxicity",outcome
COCCCNCC1C(Oc2ccc(Cl)cc2)C(=O)N1c1ccccc1C (stereo not drawn),18.1% (inactive),
O=c1cc(Cl)nc2ccccn12,11% (inactive),
CCCc1nc(SCC(=O)NCc2ccco2)c2c(=O)n(C)c(=O)n(C)c2n1,-11.3% (inactive),
COC(=O)[C@@]1(Cc2ccccc2)[C@H]2C(=O)N(Cc3ccccc3)C(=O)[C@H]2[C@H]2CN=C(SCc3ccc(Cl)cc3)N21,49.3% (inactive),
CCOCCCNC(=O)CN1C(=O)/C(=C\c2ccc(C)cc2)Sc2ccccc21,3.59% (inactive),
O=C1NC(c2cccc(OCc3ccccc3)c2)Nc2ccccc21 (stereo not drawn),3.11% (inactive),
COc1ccccc1C1(CC(=O)O)CCOC(C)(C)C1 (stereo not drawn),23.2% (inactive),
Clc1cccc(CN2CCCCCC2)c1,18.4% (inactive),
O=C(c1ccccc1Br)N1CCN(Cc2ccc3c(c2)OCO3)CC1,2.58% (inactive),
Fc1cccc(Cl)c1/C=N/n1c(-c2cccnc2)n[nH]c1=S,13.3% (inactive),
Cn1c(-c2ccccc2)cnc1SCC(=O)N1CCCCC1,-1.03% (inactive),
COc1ccc([C@H]2N[C@]3(CCCN(Cc4ccco4)C3=O)[C@H]3C(=O)N(Cc4ccccc4)C(=O)[C@@H]23)cc1,8.48% (inactive),
Cc1nn(-c2ccccc2)c(Cl)c1C(=O)N1CCN(c2ncnc3c2cnn3-c2ccccc2)CC1,8.3% (inactive),
COc1ccc(/C=C2\N=C(C)OC2=O)cc1[N+](=O)[O-],15.4% (inactive),
Cc1ccc(N2C(=O)c3ccccc3C2Nc2cccnc2)nc1 (stereo not drawn),8.83% (inactive),
C=CCN=C1NN=C(c2cc(C)n(CCOC)c2C)CS1,7.41% (inactive),
COc1ccc(-c2nc(CN3CCC(C(=O)N4CCOCC4)CC3)c(C)o2)cc1C,17% (inactive),
Cc1cc2ccccc2n1CCNC(=O)COc1ccc2ccccc2c1,-7.24% (inactive),
Cc1ccccc1C(=O)c1c[nH]c(C(=O)NCc2ccco2)c1,2.39% (inactive),
O=C1c2ccccc2C(O)N1Cc1ccccc1 (stereo not drawn),14.5% (inactive),
Nc1ncnc2c1c(-c1ccc(Oc3ccccc3)cc1)cn2C1CCCC1,50.1% [at 6.8 µM] (inactive),
CN1CCN(C(=O)C2=C[C@@H](C(C)(C)C)C[C@@H](OCc3ccc(CO)cc3)O2)CC1,11.6% (inactive),

SMILES,"activity change, negative = cytotoxicity",outcome
COc1ccc(C(CNC(=O)Nc2ccccc2)N2CCN(C)CC2)cc1 (stereo not drawn),14.2% (inactive),
CC1CN(c2cc(=O)n(-c3ccccc3)c(=O)[nH]2)CC(C)O1 (stereo not drawn),18.3% (inactive),
N#CCCn1cc(C(=O)Nc2ccccn2)c(-c2ccccc2)n1,14.4% (inactive),
O=C(Nc1ccccn1)NC1CCCCC1,7.78% (inactive),
Cc1ccc(NC(=O)C(=O)Nc2ccccn2)cc1,-5.99% (inactive),
COc1ccc(OCC(=O)Nc2nccs2)cc1,-3.7% (inactive),
O=[N+]([O-])c1ccc(N2CCN(Cc3cccc([N+](=O)[O-])c3)CC2)cc1,-8.09% (inactive),
Cc1ccc(C2=C/C(=C\c3cccnc3)C(=O)O2)cc1,26.3% (inactive),
CCOc1ccc(N(C(C)C(=O)N2CCCCCC2)S(C)(=O)=O)cc1 (stereo not drawn),16.9% (inactive),
CCN(CC)c1ccc(NC(=O)c2cccc(F)c2)c(C)c1,-4.81% (inactive),
Cn1ncc(Cl)c1C(=O)NC1CCCC1,8.05% (inactive),
CN(C)c1cccc(C(=O)N/N=C/c2ccccc2F)c1,-0.033% (inactive),
COCCn1c(SCC(=O)N2CCc3ccccc32)nc2c(c1=O)SC(C)C2 (stereo not drawn),4.03% (inactive),
Cc1cc(C)n(C2CCCCC2OC(=O)c2ccccc2F)n1 (stereo not drawn),6.26% (inactive),
O=C(c1ccc(Cl)cc1)N1CCN(CCOc2ccccc2)CC1,-5.59% (inactive),
CNC(=S)N1N=C(c2cccs2)CC1c1ccc(F)cc1 (stereo not drawn),6.47% (inactive),
O=C1OCCC1Sc1nnc(-c2ccc(Cl)cc2Cl)o1 (stereo not drawn),3.95% (inactive),
CCCC(=O)C1=C(O)C(C(=O)OC)C(C)(C)CC1=Nc1ccncc1 (stereo not drawn),0.978% (inactive),
Cc1cc(C(=O)COC(=O)c2ccc[nH]c2=O)c(C)n1-c1ccccc1,7.68% (inactive),
COc1ccc(S(=O)(=O)N2CCOCC2)cc1NC(=O)COC(=O)CCS(=O)(=O)c1ccc(C)cc1,18.5% (inactive),
O=C(O)CCc1nc(-c2ccc(Cl)cc2)no1,12.6% (inactive),
NC(=O)c1sc2nc3c(c(-c4cccs4)c2c1N)CCCCC3,-24.2% (inactive),

SMILES,"activity change, negative = cytotoxicity",outcome
O=C1CC(c2cccs2)Cc2nc(NC(=O)C3CC3)ncc21 (stereo not drawn),7.29% (inactive),
O=C(Nc1ccc(Br)cc1)C1CC(O)CN1C(=O)OCc1ccccc1 (stereo not drawn),-0.795% (inactive),
CC(CN1CCCCC1)OC(=O)c1ccc2c(c1)OCO2 (stereo not drawn),8.24% (inactive),
COC(=O)C1=C(C(=O)c2ccccc2)C(c2ccccc2)n2nnnc2N1 (stereo not drawn),9.39% (inactive),
Cc1ccc(NC(=O)/C=N/OCC(=O)NCc2ccccc2Cl)cc1,4.91% (inactive),
Cc1cc(N)nc(=O)n1C1CC(O)C(CO)O1 (stereo not drawn),13.5% (inactive),
CCOC(=O)/C=C(\C)Sc1cc(=O)oc2ccccc12,9.34% (inactive),
COc1ccc(S(=O)(=O)N2CCCCCC2)cc1C(=O)OCc1cccc(OC)c1OC,-3.66% (inactive),
CCCNC(=O)N1CCN(S(=O)(=O)c2ccc(C)c(C)c2)CC1,27.5% (inactive),
Cc1ccc(-n2nc(C(=O)NCc3ccc(C)o3)c3c4ccccc4n(C)c3c2=O)cc1,3.13% (inactive),
COc1ccc(OC)c(CCNC(=O)CCn2nc(C)c3c(C)n(-c4ccccc4)nc3c2=O)c1,17% (inactive),
Cn1cc(CC(=O)NCCCN2CCCC2)c2ccccc21,8% (inactive),
CCOC(=O)N1CCC(NC(=O)C2CCCN(Cc3nc(-c4cccc(Cl)c4)oc3C)C2)CC1 (stereo not drawn),20.2% (inactive),
O=C(CN1C(=O)c2ccccc2S1(=O)=O)c1ccccc1,15.8% (inactive),
NC(=O)OCC(COC(N)=O)c1ccccc1,7.54% (inactive),
COc1ccc(-n2cnc3c(cnn3CCC#N)c2=N)cc1,16.5% (inactive),
O=C(NC1CCCCC1)N1CCN(c2ccc([N+](=O)[O-])cc2)CC1,-5.42% (inactive),
COc1ccc(CCNC(=O)c2nnn(-c3ccc4c(c3)OCCO4)c2N)cc1OC,10.3% (inactive),
Cc1ccccc1-n1nc(C)c2cc(C(=O)NC3CC3)sc21,12.5% (inactive),
CC1CCN(CCOc2ccc(C(=O)c3ccccc3)cc2)CC1,8.06% (inactive),
